Test results from the supplement of paper PMC9694430.

Experiments:
Assay in all cases: thermal shift delta Tm vs DMSO control; higher = stronger stabilization (binding)
Conditions in all cases: 12.5 µM; protein concentration 2 µM
[1] = system: LOC_OS02G45750-cb003
Outline: (§1)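 The melting temperature shift given here is a triplicate mean, measured against protein that received only DMSO. Melting temperatures came from Boltzmann fits of differential scanning fluorimetry data on E. coli-expressed, purified rice kinase domain constructs. Each 19.5 μl well contained 2 μM kinase, 100 mM potassium phosphate pH 7.5, 150 mM NaCl, 10% glycerol, 5 × SYPRO Orange and compound in DMSO. Plates were scanned from 25°C to 95°C at 0.05°C/s.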

[2] = system: LOC_OS02G54510-cb004
Outline: as §1

[3] = system: LOC_OS03G04050-cb001
Outline: as §1

[4] = system: LOC_OS03G12390-cb001
Outline: as §1

[5] = system: LOC_OS03G27990-cb004
Outline: as §1

[6] = system: LOC_OS03G50450-cb001
Outline: as §1

[7] = system: LOC_OS03G50810-cb003
Outline: as §1

[8] = system: LOC_OS04G35114-cb001
Outline: as §1

[9] = system: T1, LOC_OS04G38480-cb003
T1 sequence (whole entry): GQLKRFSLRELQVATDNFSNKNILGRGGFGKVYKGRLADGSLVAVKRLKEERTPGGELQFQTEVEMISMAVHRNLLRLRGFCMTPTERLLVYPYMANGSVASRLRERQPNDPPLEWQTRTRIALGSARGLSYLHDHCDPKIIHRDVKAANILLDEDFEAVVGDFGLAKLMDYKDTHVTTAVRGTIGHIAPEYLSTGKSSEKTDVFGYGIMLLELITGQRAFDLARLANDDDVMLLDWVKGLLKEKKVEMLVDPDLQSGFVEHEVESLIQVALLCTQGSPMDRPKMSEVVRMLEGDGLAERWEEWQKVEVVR
Outline: as §1

[10] = system: T2, LOC_OS04G41100-cb001
T2 sequence (whole entry): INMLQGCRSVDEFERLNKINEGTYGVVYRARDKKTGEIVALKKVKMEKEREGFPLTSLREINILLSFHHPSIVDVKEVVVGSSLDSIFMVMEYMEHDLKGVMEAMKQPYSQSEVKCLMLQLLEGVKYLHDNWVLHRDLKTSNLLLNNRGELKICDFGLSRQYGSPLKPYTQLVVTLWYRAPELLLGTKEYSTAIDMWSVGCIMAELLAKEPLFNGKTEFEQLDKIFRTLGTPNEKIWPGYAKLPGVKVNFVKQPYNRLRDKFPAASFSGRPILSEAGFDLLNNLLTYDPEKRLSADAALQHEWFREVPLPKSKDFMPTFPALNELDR
Outline: as §1

[11] = system: LOC_OS04G57630-cb004
Outline: as §1

[12] = system: LOC_OS05G07850-cb002
Outline: as §1

[13] = system: LOC_OS05G16824-cb004
Outline: as §1

[14] = system: LOC_OS05G28520-cb001
Outline: as §1

[15] = system: LOC_OS05G30820-cb001
Outline: as §1

[16] = system: LOC_OS05G43570-cb004
Outline: as §1

[17] = system: LOC_OS06G16330-cb003
Chain of LOC_OS06G16330-cb003 (as listed by the source): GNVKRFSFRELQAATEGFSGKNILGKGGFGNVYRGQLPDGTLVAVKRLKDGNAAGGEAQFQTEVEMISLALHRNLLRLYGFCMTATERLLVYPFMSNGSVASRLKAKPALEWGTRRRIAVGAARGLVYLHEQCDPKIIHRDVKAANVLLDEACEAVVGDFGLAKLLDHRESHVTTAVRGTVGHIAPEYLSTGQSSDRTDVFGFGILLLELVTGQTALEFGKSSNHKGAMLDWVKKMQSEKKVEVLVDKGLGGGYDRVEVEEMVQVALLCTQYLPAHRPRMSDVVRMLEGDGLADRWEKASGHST
Outline: as §1

[18] = system: T3, LOC_OS06G22820-cb001
T3 sequence (whole entry): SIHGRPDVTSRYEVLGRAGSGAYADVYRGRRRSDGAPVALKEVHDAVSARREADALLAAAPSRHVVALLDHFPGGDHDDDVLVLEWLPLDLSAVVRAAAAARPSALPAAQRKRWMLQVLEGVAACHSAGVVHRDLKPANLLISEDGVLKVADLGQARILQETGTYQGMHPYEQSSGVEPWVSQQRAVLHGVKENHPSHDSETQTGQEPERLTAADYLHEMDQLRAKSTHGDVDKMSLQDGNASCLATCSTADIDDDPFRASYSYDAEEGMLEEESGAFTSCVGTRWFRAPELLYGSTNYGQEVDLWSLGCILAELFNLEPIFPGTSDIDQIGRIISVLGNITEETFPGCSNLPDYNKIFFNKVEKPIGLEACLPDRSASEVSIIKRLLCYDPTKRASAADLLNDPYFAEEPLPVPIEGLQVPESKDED
Outline: as §1

[19] = system: LOC_OS07G06570-cb004
Outline: as §1

[20] = system: LOC_OS07G07230-cb001
Outline: as §1

For `COc1ccccc1-c1cc(Nc2cccc(CS(N)(=O)=O)c2)ncn1`, the “thermal shift delta Tm” value [1] was 3.96 °C, the “thermal shift delta Tm” value [2] was 0.61 °C and the “thermal shift delta Tm” value [3] was 0.43 °C. For the same molecule, the “thermal shift delta Tm” value [4] was 0.77 °C, the “thermal shift delta Tm” value [5] was 0.57 °C and the “thermal shift delta Tm” value [6] was 0.51 °C. The “thermal shift delta Tm” value [7] was 0.56 °C, the “thermal shift delta Tm” value [8] was 1.63 °C and the “thermal shift delta Tm” value [9] was 2.33 °C. The “thermal shift delta Tm” value [10] was 0.8 °C, the “thermal shift delta Tm” value [11] was 0.35 °C and the “thermal shift delta Tm” value [12] was 5.65 °C. For the same molecule, the “thermal shift delta Tm” value [13] was 3.26 °C, the “thermal shift delta Tm” value [14] was 0.95 °C and the “thermal shift delta Tm” value [15] was 0.39 °C. For the same molecule, the “thermal shift delta Tm” value [16] was 0.37 °C, the “thermal shift delta Tm” value [17] was 4.76 °C and the “thermal shift delta Tm” value [18] was 0.66 °C. The “thermal shift delta Tm” value [19] was 0.36 °C and the “thermal shift delta Tm” value [20] was -0.22 °C.

In the case of `Cc1[nH]c(/C=C2\C(=O)Nc3ccc(S(=O)(=O)Cc4c(Cl)cccc4Cl)cc32)c(C)c1C(=O)N1CCC[C@@H]1CN1CCCC1`, the “thermal shift delta Tm” value [1] was 0 °C, the “thermal shift delta Tm” value [2] was 0.51 °C and the “thermal shift delta Tm” value [3] was 0.3 °C. For the same molecule, the “thermal shift delta Tm” value [4] was 4.07 °C, the “thermal shift delta Tm” value [5] was 0.43 °C and the “thermal shift delta Tm” value [6] was 0.47 °C. The “thermal shift delta Tm” value [7] was 0 °C, the “thermal shift delta Tm” value [8] was 7.26 °C and the “thermal shift delta Tm” value [9] was 2.55 °C. For the same molecule, the “thermal shift delta Tm” value [10] was 0.74 °C, the “thermal shift delta Tm” value [11] was 2.32 °C and the “thermal shift delta Tm” value [12] was 10.3 °C. The “thermal shift delta Tm” value [13] was 0 °C, the “thermal shift delta Tm” value [14] was 0.75 °C and the “thermal shift delta Tm” value [15] was 0.48 °C. The “thermal shift delta Tm” value [16] was 0.55 °C, the “thermal shift delta Tm” value [17] was 6.03 °C and the “thermal shift delta Tm” value [18] was 0.86 °C. For the same molecule, the “thermal shift delta Tm” value [19] was 0.77 °C and the “thermal shift delta Tm” value [20] was 0.98 °C.

In the case of `CCN(C)S(=O)(=O)Nc1ccc(F)c(C(=O)c2c[nH]c3ncc(-c4cnc(C5CC5)nc4)cc23)c1F`, the “thermal shift delta Tm” value [1] was 3.15 °C, the “thermal shift delta Tm” value [2] was 0.87 °C and the “thermal shift delta Tm” value [3] was 0.3 °C. For the same molecule, the “thermal shift delta Tm” value [4] was 0.5 °C, the “thermal shift delta Tm” value [5] was 0.47 °C and the “thermal shift delta Tm” value [6] was 0.08 °C. For the same molecule, the “thermal shift delta Tm” value [7] was 0.44 °C, the “thermal shift delta Tm” value [8] was 2.53 °C and the “thermal shift delta Tm” value [9] was 0.81 °C. For the same molecule, the “thermal shift delta Tm” value [10] was 0.37 °C, the “thermal shift delta Tm” value [11] was 1.47 °C and the “thermal shift delta Tm” value [12] was 6.9 °C. For the same molecule, the “thermal shift delta Tm” value [13] was 1.58 °C, the “thermal shift delta Tm” value [14] was 1.1 °C and the “thermal shift delta Tm” value [15] was 0.45 °C. For the same molecule, the “thermal shift delta Tm” value [16] was 0.13 °C, the “thermal shift delta Tm” value [17] was 1.23 °C and the “thermal shift delta Tm” value [18] was 0.65 °C. For the same molecule, the “thermal shift delta Tm” value [19] was 0.34 °C and the “thermal shift delta Tm” value [20] was 1.77 °C.

In the case of `CC(C)CCN1c2nc(Nc3cc(F)c(O)c(F)c3)ncc2N(C)C(=O)C1C` (stereo not given), the “thermal shift delta Tm” value [1] was 3.25 °C, the “thermal shift delta Tm” value [2] was 1.91 °C and the “thermal shift delta Tm” value [3] was 0.57 °C. The “thermal shift delta Tm” value [4] was 7.92 °C, the “thermal shift delta Tm” value [5] was 3.82 °C and the “thermal shift delta Tm” value [6] was 2.58 °C. The “thermal shift delta Tm” value [7] was 3.02 °C, the “thermal shift delta Tm” value [8] was 3.84 °C and the “thermal shift delta Tm” value [9] was 4.5 °C. The “thermal shift delta Tm” value [10] was 1.29 °C, the “thermal shift delta Tm” value [11] was 1.73 °C and the “thermal shift delta Tm” value [12] was 7.46 °C. For the same molecule, the “thermal shift delta Tm” value [13] was 8.92 °C, the “thermal shift delta Tm” value [14] was 1 °C and the “thermal shift delta Tm” value [15] was 1.42 °C. The “thermal shift delta Tm” value [16] was 0.53 °C, the “thermal shift delta Tm” value [17] was 3.47 °C and the “thermal shift delta Tm” value [18] was 1.8 °C. For the same molecule, the “thermal shift delta Tm” value [19] was 3.6 °C and the “thermal shift delta Tm” value [20] was 0.37 °C.

`O=c1ccc2ccc(O)c(O)c2o1` [Daphnetin] was tested, and the “thermal shift delta Tm” value [1] was 1.1 °C, the “thermal shift delta Tm” value [2] was 0.54 °C and the “thermal shift delta Tm” value [3] was 0.75 °C. For the same molecule, the “thermal shift delta Tm” value [4] was -0.23 °C, the “thermal shift delta Tm” value [5] was 0.69 °C and the “thermal shift delta Tm” value [6] was 1.08 °C. The “thermal shift delta Tm” value [7] was 0.83 °C, the “thermal shift delta Tm” value [8] was 0.8 °C and the “thermal shift delta Tm” value [9] was 1.96 °C. For the same molecule, the “thermal shift delta Tm” value [10] was 0.36 °C, the “thermal shift delta Tm” value [11] was 0.17 °C and the “thermal shift delta Tm” value [12] was 0.01 °C. The “thermal shift delta Tm” value [13] was -3.57 °C, the “thermal shift delta Tm” value [14] was 0.77 °C and the “thermal shift delta Tm” value [15] was 0.79 °C. The “thermal shift delta Tm” value [16] was 0.83 °C, the “thermal shift delta Tm” value [17] was 0.25 °C and the “thermal shift delta Tm” value [18] was 0.83 °C. For the same molecule, the “thermal shift delta Tm” value [19] was 1.31 °C and the “thermal shift delta Tm” value [20] was -0.12 °C.

`O=C(NCCCNc1nc(Nc2cccc(NC(=O)N3CCCC3)c2)ncc1I)c1cccs1` was tested, and the “thermal shift delta Tm” value [1] was 14.3 °C, the “thermal shift delta Tm” value [2] was 1.24 °C and the “thermal shift delta Tm” value [3] was 0.97 °C. For the same molecule, the “thermal shift delta Tm” value [4] was 7.32 °C, the “thermal shift delta Tm” value [5] was 0.57 °C and the “thermal shift delta Tm” value [6] was 6.67 °C. The “thermal shift delta Tm” value [7] was 6.52 °C, the “thermal shift delta Tm” value [8] was 7.01 °C and the “thermal shift delta Tm” value [9] was 3.4 °C. For the same molecule, the “thermal shift delta Tm” value [10] was 2.91 °C, the “thermal shift delta Tm” value [11] was 5.69 °C and the “thermal shift delta Tm” value [12] was 12.1 °C. The “thermal shift delta Tm” value [13] was 10.4 °C, the “thermal shift delta Tm” value [14] was 0.99 °C and the “thermal shift delta Tm” value [15] was 3.99 °C. For the same molecule, the “thermal shift delta Tm” value [16] was 1.24 °C, the “thermal shift delta Tm” value [17] was 9.95 °C and the “thermal shift delta Tm” value [18] was 0.36 °C. The “thermal shift delta Tm” value [19] was 0.51 °C and the “thermal shift delta Tm” value [20] was 0.21 °C.
